Experimental data: ChEMBL document CHEMBL3988442, “University of Dundee, Small-Polar-MMV Screening Library” (2021)

Tests used:
[1] = biological target: T1, Aspartate--tRNA(Asp/Asn) ligase (Mycobacterium tuberculosis (strain ATCC 25618 / H37Rv)) (UniProt P9WFW3); test: Assay for Asp RNA synthetase-1 from Mycobacterium tuberculosis; assay type: functional; parameters: scale not given: direction of the effect not stated beside the values; details: 30 µM; further: in the data most compounds retested in dose-response had high values
T1 sequence (whole entry): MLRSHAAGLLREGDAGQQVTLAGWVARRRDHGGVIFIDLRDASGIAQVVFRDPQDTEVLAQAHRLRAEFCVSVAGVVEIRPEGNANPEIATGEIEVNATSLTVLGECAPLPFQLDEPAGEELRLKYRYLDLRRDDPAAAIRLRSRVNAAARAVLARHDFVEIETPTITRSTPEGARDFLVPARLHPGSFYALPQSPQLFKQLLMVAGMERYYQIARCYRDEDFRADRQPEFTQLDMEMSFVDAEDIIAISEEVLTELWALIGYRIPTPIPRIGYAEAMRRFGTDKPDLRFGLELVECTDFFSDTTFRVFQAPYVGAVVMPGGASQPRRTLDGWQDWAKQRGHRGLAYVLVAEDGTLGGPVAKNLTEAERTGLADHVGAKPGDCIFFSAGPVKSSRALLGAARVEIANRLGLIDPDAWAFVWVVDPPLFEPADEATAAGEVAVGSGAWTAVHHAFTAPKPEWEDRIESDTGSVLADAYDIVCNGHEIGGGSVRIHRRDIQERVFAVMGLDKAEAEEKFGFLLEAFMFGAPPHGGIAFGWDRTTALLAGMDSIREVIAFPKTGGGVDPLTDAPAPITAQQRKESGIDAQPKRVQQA

[2] = biological target: Shiga toxin 2 (Escherichia coli O157:H7) (UniProt P09385+P09386); test: E. coli 0.157:H7 Shiga Toxin SOP - stx2 screening assay; assay type: functional; parameters: scale not given: direction of the effect not stated beside the values; details: 30 µM

Cc1cccc(C(=O)N2CCN(S(C)(=O)=O)[C@@H](C)C2)c1C
Percent Effect [1]: -3.1%
Percent Effect [2]: -11.5%

CCCOc1ccc(CNC2CCCc3c2cnn3CC)cc1OC (configuration not stated)
Percent Effect [1]: -1.51%
Percent Effect [2]: -22.9%

CCc1ccc(NC(=O)C2OC(c3cccs3)=NN2C(C)=O)cc1 (configuration not stated)
Percent Effect [1]: -1.78%
Percent Effect [2]: -90%

Cc1noc([C@H]2C[C@H]3OCC[C@H]3N(S(=O)(=O)C3CC3)C2)n1
Percent Effect [1]: 0.456%
Percent Effect [2]: 19.9%

Fc1ccc(OCc2noc(CN3CCc4cncnc4C3)n2)cc1
Percent Effect [1]: -0.7%
Percent Effect [2]: -1.88%

N#Cc1ccccc1OCCN1CCCCC1Cn1cncn1 (configuration not stated)
Percent Effect [1]: 3.26%
Percent Effect [2]: 5.17%

CCC(CNC(=O)Nc1cnn(CC)c1)N1CCCC1 (configuration not stated)
Percent Effect [1]: -2.08%
Percent Effect [2]: 1.4%

Cc1ncccc1O[C@H]1CCN(C(=O)c2cccs2)CC[C@@H]1O
Percent Effect [1]: 4.9%
Percent Effect [2]: 6.92%

Cc1cc2c(=O)n3c(nc2s1)CCN(C(=O)c1cnn(C)c1C)CC3
Percent Effect [1]: 0.849%
Percent Effect [2]: 5.44%

O=C(NCCOc1ccc2c(c1)OCO2)N1CCC1
Percent Effect [1]: 0.81%
Percent Effect [2]: -21.5%

Cn1ccnc1CN1CCC2(CC1)CC(NC(=O)c1ccccn1)CO2 (configuration not stated)
Percent Effect [1]: 2.38%
Percent Effect [2]: -19.4%

Fc1ccc(CN2CCCC(Cn3cncn3)C2)c2ncccc12 (configuration not stated)
Percent Effect [1]: 14.3%
Percent Effect [2]: -38.7%

Cc1nn(C)c2c(N3CCN(C(=O)NC4CCCCC4)CC3)ncnc12
Percent Effect [1]: -5.2%
Percent Effect [2]: -44.8%

O=S1(=O)COCCN1Cc1cccc(Cl)c1
Percent Effect [1]: -0.479%
Percent Effect [2]: 10.7%

CN(C)C(=O)N1CCN(Cc2noc(Cc3ccccc3)n2)CC1
Percent Effect [1]: 0.542%
Percent Effect [2]: 8.78%

Cc1occc1C(=O)N1CCOCC2(CCN(Cc3nccs3)C2)C1 (configuration not stated)
Percent Effect [1]: -0.802%
Percent Effect [2]: -26.4%

CC(=O)N1CCCN(C(=O)NCCc2cc(Cl)cc(Cl)c2)CC1
Percent Effect [1]: -1.44%
Percent Effect [2]: -10%

CC(=O)N1CCCCC1c1nc2c(c(N3CCCCC3)n1)CN(C)CC2 (configuration not stated)
Percent Effect [1]: -1.98%
Percent Effect [2]: 2.68%

Cc1cc(-c2cnn(CCNC(=O)C3CC3)c2C2CC2)on1
Percent Effect [1]: 0.838%
Percent Effect [2]: 64.1%

Fc1cccc(-c2nc(CN3CCCCC3Cn3cncn3)co2)c1 (configuration not stated)
Percent Effect [1]: 0.0286%
Percent Effect [2]: 14.4%

O=C1CC(c2ccsc2)c2sc(C(=O)O)c(-c3ccccc3)c2N1 (configuration not stated)
Percent Effect [1]: 1.95%
Percent Effect [2]: 17.4%

Cc1cc(NC(=O)NCC(C)N2CCc3ccccc32)no1 (configuration not stated)
Percent Effect [1]: 2.59%
Percent Effect [2]: -1.83%

Cc1nocc1C(=O)N1CCc2c(CN(C)C(C)C)n[nH]c2C1
Percent Effect [1]: 0.866%
Percent Effect [2]: 3.98%

Cc1ccc(C(=O)NCCCN2CCOCC2)c(Cl)c1
Percent Effect [1]: 0.357%
Percent Effect [2]: -18.1%

CC(c1ccco1)N(C)Cc1nc2c(cnn2C)c(=O)[nH]1 (configuration not stated)
Percent Effect [1]: -2.56%
Percent Effect [2]: -9.3%

O=C(CN1CCOC(Cn2cccn2)C1)Nc1nccs1 (configuration not stated)
Percent Effect [1]: -4.87%
Percent Effect [2]: -17.3%

Cc1nc(N2CCOCC2)nc2c1CN(C(=O)Cc1ccccn1)CC2
Percent Effect [1]: -2.71%
Percent Effect [2]: -57.2%

Cc1nc(CN2CCN(C(=O)COCc3ccccc3)CC2)no1
Percent Effect [1]: -0.353%
Percent Effect [2]: -1.66%

Cc1ccc(CN2CCCC3(COCCN(Cc4c[nH]nn4)C3)C2)o1 (configuration not stated)
Percent Effect [1]: 4.69%
Percent Effect [2]: -4.03%

COCc1nc(C(=O)N2CCCC2c2ccccc2C)cs1 (configuration not stated)
Percent Effect [1]: -0.975%
Percent Effect [2]: -12.9%

CNc1ccc(CC2CCCN(C(=O)c3cnc(C)nc3)C2)nn1 (configuration not stated)
Percent Effect [1]: 1.57%
Percent Effect [2]: -10.7%

CC(C)CN1CCC2(CCN(Cc3ccsc3)CC2)C1=O
Percent Effect [1]: -5.3%
Percent Effect [2]: -18.6%

Cn1ccc(C(=O)NC2CCC23CCN(C(=O)c2ccncc2)CC3)c1 (configuration not stated)
Percent Effect [1]: 0.319%
Percent Effect [2]: -10.5%

CCN(Cc1cccc2c1OCO2)C(=O)Nc1ccncc1
Percent Effect [1]: -0.0463%
Percent Effect [2]: -14.2%

CN1CCN(C(=O)c2nc3c(o2)CN(C(=O)c2cccnc2)C3)CC1
Percent Effect [1]: 2.23%
Percent Effect [2]: -53.6%

CC(C)n1cc(C(=O)N2Cc3ccccc3OC3(CCOCC3)C2)cn1
Percent Effect [1]: -1.29%
Percent Effect [2]: -21.7%

Cc1cccnc1NC(=O)C(C)Cn1nc(C(F)(F)F)cc1C (configuration not stated)
Percent Effect [1]: -2.9%
Percent Effect [2]: -1.69%

COc1ccc(C2CCCN2C(=O)c2cc3c([nH]c2=O)CCC3)cc1 (configuration not stated)
Percent Effect [1]: 3.11%
Percent Effect [2]: -10%

Cc1nc(C)n(CC2CN(CCOCC(F)(F)F)CCO2)n1 (configuration not stated)
Percent Effect [1]: 3.1%
Percent Effect [2]: 8.57%

CN(C)CCN(C)C(=O)c1cnc2c(c1)nc(-c1ccccc1Cl)n2C
Percent Effect [1]: 7.01%
Percent Effect [2]: 9.89%

O=C(C1CCCCC1)N1CCC2(CCCN2CC2CC2)CC1
Percent Effect [1]: 2.39%
Percent Effect [2]: -6.44%

CS(=O)(=O)NC[C@]12COC[C@H]1CN(CC1CCCC1)C2
Percent Effect [1]: 0.107%
Percent Effect [2]: 6.37%

Cc1ccc(-c2nc(CNC3CCc4ncnn4C3)co2)c(C)c1 (configuration not stated)
Percent Effect [1]: -9.8%
Percent Effect [2]: -22%

CC(C)(C)OC(=O)N1CCCc2ccc(NCc3ncc[nH]3)cc21
Percent Effect [1]: 5.68%
Percent Effect [2]: -52.5%

COc1cc(CNc2cnn(C)c2)cc2c1OCCO2
Percent Effect [1]: -1.79%
Percent Effect [2]: 7.95%

O=C(NCc1nn(-c2ccccc2)c2c1CCC2)N1CCSCC1
Percent Effect [1]: -2.32%
Percent Effect [2]: 34%
